Bioassay records as filed in PubChem.
F508del corr: CFTR F508del correction in bronchial cells. CFBE cells, YFP halide quenching; stimulated with forskolin plus potentiator P3; % fluorescence drop versus neutral controls. activity (quench increase), % at 7.58 µM. 350,000 compounds, 0.36% hits. AID 720511;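 active means mean added fluorescence quench of at least 8% versus neutral control, with both replicates also reaching 8%; inconclusive means only one of the mean or replicate conditions met; inactive means mean below 8% and not both replicates reaching 8%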;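 further: cells transiently co-express mutant CFTR-F508del with the halide-sensitive YFP; corrector assay measuring rescue of mutant channel to the surface after 24 h compound exposure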
Env fusion inh: HIV envelope-mediated fusion inhibition. HeLa-JRFL Env/CEM21 cell fusion, luciferase. inhibition, % at 12.3 µM. 360,000 compounds, 1.1% hits. AID 651610;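 active means mean replicate inhibition score of at least 50 and every replicate individually at or above 50; inconclusive means only one of the two criteria met; inactive means mean below 50 and not all replicates reaching 50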;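 further: 0% = plate neutral controls and 100% = maraviroc near 300 nM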
EWS-Fli inh: inhibitors of EWS/Fli oncoprotein transcriptional activity. A673 NR0B1-luciferase reporter, viability-normalised. inhibition, % at 12.6 µM. 350,000 compounds, 0.67% hits;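 active means mean inhibition of at least 50% after viability correction, with every replicate also passing that limit; inconclusive means mean reaches 50% but only one of two replicates passes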;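 further: firefly luciferase signal divided by Alamar Blue viability fluorescence both relative to DMSO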
PGC1a acetyl inh: modulators of PGC1a acetylation | AID 651687 | 350,000 compounds, 0.17% hits | inhibition, % at 15.6 µM | U2OS PGC1a acetylation, AlphaScreen anti-acetyl-lysine; with virally co-expressed GCN5 acetyltransferase;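 active means every replicate shows inhibition of at least 40%; inconclusive means mean inhibition at least 40% but some replicate below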;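 further: 0% = neutral control wells and 100% = positive control wells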
GSIS activator: primary screen for activators of insulin secretion dependent on glucose, INS-1E cells, GLuc reporter luminescence; INS-1E GLuc reporter insulin secretion, 2-3 h; activation, % at 16.6 µM; 370,000 compounds, 0.61% hits;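 active means lowest replicate activation of at least 40%, so every replicate reaches that level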;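 further: 0% = median of neutral control wells and 100% = median of IBMX positive control wells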
PAX8 reporter: PAX8 transcriptional activity inhibition | RMG-I TPO-luciferase reporter, SteadyGlo, 24 h | inhibition, % at 12.6 µM | 360,000 compounds, 1.2% hits | AID 652154;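 active means mean replicate inhibition at least 60% with every replicate also reaching 60%; inconclusive means only one of the two criteria is met; inactive means mean below 60% and not all replicates reaching 60%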;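 further: luciferase light reporting Pax8 driven TPO promoter activity; plate controls were median of neutral control wells for no effect and mitoxantrone controls for full effect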
An asterisk follows results filed as active; ? = inconclusive; . = no result shown; [ ] = another dose, or the depositor's remark. Sampled rows, rich in hits. Any-hit rate of the full collection: about 2.7%.

SMILES	F508del corr	Env fusion inh	EWS-Fli inh	PGC1a acetyl inh	GSIS activator	PAX8 reporter
O=C(CSc1ccccc1Cl)NC1CCCc2ccccc21 (stereo not given)	.	-3	.	.	27	-2
Cc1sc(NC(=O)Cc2ccc3c(c2)OCO3)nc1-c1ccc2c(c1)CCN2C(=O)c1ccc(F)cc1	.	.	.	.	-18	.
CC(C)NC(=O)N(C)C[C@H]1OCCCC[C@@H](C)Oc2ccc(NS(C)(=O)=O)cc2C(=O)N([C@@H](C)CO)C[C@H]1C	-4	-74[16.7 µM]	-8	-11	26	-2
C[C@H](CO)N1C[C@H](C)[C@@H](CN(C)C(=O)NC2CCCCC2)Oc2ccc(NC(=O)CCCN(C)C)cc2C1=O	-3	-12[16.7 µM]	.	0	11	-5
O=C(C[C@H]1CC[C@H]2[C@@H](COC[C@H](O)CN2Cc2ccc(F)cc2)O1)N1CCc2ccccc2C1	2	.	14	-15	-12	-1
NCCCNc1nc(N)c([N+](=O)[O-])c(NC2CCCCC2)n1	3	-441	30	.	10	78*
CC(C)CC#Cc1ccc([C@H]2[C@@H](CO)N3C(=O)CN(S(C)(=O)=O)C[C@@H]23)cc1	.	.	.	.	-8	.
C[C@@H]1CN([C@H](C)CO)C(=O)c2cc(NC(=O)C3CCCCC3)ccc2O[C@@H]1CN(C)C(=O)Nc1ccccc1	-2	.	-2	2	1	-5
COc1ccc(CC(N)c2csc(NC(=O)Nc3ccccc3Cc3ccccc3)n2)cc1 (stereo not given)	2	98*	58*	-27	-17	24
COc1ccc(CN([C@H](C)CO)S(=O)(=O)N(Cc2ccccc2)[C@H](CO)C(C)C)cc1	-4	32	3	0	-32	-3
COc1cc(S(=O)(=O)N(Cc2cccs2)CC2CCCO2)ccc1-n1cnnn1 (stereo not given)	4	.	-2	-2	-6	.
COCC(=O)Nc1ccc2c(c1)OC[C@@H](C)N(C(=O)Cc1ccccn1)C[C@@H](C)[C@@H](OC)CN(C)C2=O	-2	.	-2	3	-1	.
C[C@H](O)[C@@H]1C(=O)N2CCc3ccc(-c4ccccc4)cc3[C@@H]2C[C@@H]1N(C)C(=O)NC1CCCCC1	3	-5	5	4	-38	23
CC[N+]1(C)CCC(O)(/C=C/c2ccccc2)C(C(=O)/C=C/c2ccccc2)C1 (stereo not given)	-6	-62	8	-32	80*	67*
C[C@H](NC(=O)[C@H]1[C@H](CO)[C@H]2Cn3c(ccc(C4=CCCC4)c3=O)[C@@H]1N2C(=O)C1CC1)c1ccccc1	-2	.	-6	.	-11	9
CC(C)NC(=O)C1(C)CCN1Cc1cccc(C#N)c1 (stereo not given)	-4	-8	-8	.	43*	8
Clc1ccc(-c2noc(CSc3nnc(-c4ccncc4)n3-c3ccccc3)n2)cc1	.	94*	.	2	-9	.
CN1CCN(S(=O)(=O)c2ccc3c4c(cccc24)C(=O)N3)CC1	-4	4	11	-4	10	-2
COc1ccc(S(=O)(=O)N(C)C[C@@H]2Oc3ccc(NS(=O)(=O)c4ccc(F)cc4)cc3CC(=O)N([C@H](C)CO)C[C@@H]2C)cc1	1	7[16.7 µM]	-1	1	5	.
O=C1/C(=C\c2cc(Cl)c(O)c(Cl)c2)SC(=S)N1Cc1ccccc1	28*	40	24	5	-5	2
N#C[C@@H]1[C@@H](c2ccccc2C2=CCCC2)[C@H](CO)N1C(=O)NC1CCCCC1	-2	.	-6	-19	-12	.
CCN(C[C@H]1N[C@@](CC)(C(=O)OC)[C@H]2C(=O)N(Cc3ccccc3)C(=O)[C@@H]12)C(=O)Nc1ccc(OC)cc1	4	87*	-8	9	1	-35
N#C[C@@H]1[C@@H](c2ccc(C#Cc3ccccc3F)cc2)[C@H](CO)N1C(=O)C1CCCCC1	-1	0[16.7 µM]	3	-11	24	81*
CCc1ccc(CNC(=O)C2CCCN(c3nnc(C)c4c(C)n(-c5ccccc5)nc34)C2)cc1 (stereo not given)	-4	37	35	-16	-24	89*
COc1ccc2c(c1)C(=O)CC(c1ccc3c(c1)OCCO3)O2 (stereo not given)	12*	-20	-70	-9	-4	-43
SMILES	F508del corr	Env fusion inh	EWS-Fli inh	PGC1a acetyl inh	GSIS activator	PAX8 reporter
CCCNC(=O)N1C[C@@H](O)COC[C@@H]2O[C@@H](CC(=O)NCCCN3CCOCC3)CC[C@H]21	-3	-2[16.7 µM]	3	11	9	-13
CCCN1C[C@H](C)[C@@H](OC)CN(C)C(=O)c2cc(NC(=O)Nc3ccccc3F)ccc2OC[C@H]1C	1	18[16.7 µM]	1	9	-6	-9
C[C@H]1CCCCO[C@@H](CN(C)C(=O)c2ccccc2)[C@@H](C)CN([C@@H](C)CO)C(=O)c2cc(NC(=O)Nc3ccc(C(F)(F)F)cc3)ccc2O1	1	68*[16.7 µM]	-15	-2	-4	89*
COC(=O)c1cccc(N/C=C(\[N+](=O)[O-])S(=O)(=O)c2ccccc2)c1	1	-2	-27	-5	51*	-15
CC(C)c1cc(NCCOCCO)n2c(nc3ccccc32)c1C#N	2	0	5	.	52*	11
CCN(CC)C(=O)CSC(Nc1ccc(F)cc1)=C(C#N)C#N	4	-7	6	-7	.	6
CC(C)NC(=O)Nc1cccc2c1O[C@@H](CN(C)C(=O)NC1CCCCC1)[C@@H](C)CN([C@H](C)CO)C2=O	0	-10[16.7 µM]	6	-2	22	-37
CCCCCCCCCCCCCCCC[N+](C)(C)CCl	1	-16	37	-22	.	106*
C[C@H](O)C#Cc1ccc2c(c1)O[C@H](CN(C)C(=O)CC1CC1)[C@H](C)CN([C@H](C)CO)S2(=O)=O	-1	-7[16.7 µM]	0	-3	14	.
COc1cc(NC(=O)c2nccnc2N)cc(C(=O)Nc2cccc(C(F)(F)F)c2)c1	3	18	23	.	-13	76*
O=C(NCCNC(=O)c1cccc(O)c1)c1cccc(O)c1	1	2	2	1	0	5
CC(C)N1C(=O)N(c2cccc(Cl)c2)C(C)(O)CC1(C)C (stereo not given)	-3	7	-9	.	64*	-12
COc1ccccc1C#Cc1ccc([C@@H]2[C@@H](CO)N(C(=O)C3CCCCC3)[C@H]2C#N)cc1	0	8[16.7 µM]	10	-24	5	85*
CCc1nc2c(OCc3ccccc3C(=O)OC)cccn2c1N(C)C(=O)c1ccncc1	0	0	5	8	117*	-8
COc1ccc(NC(=O)Nc2ccc3c(c2)CC(=O)N([C@@H](C)CO)C[C@@H](C)[C@H](CN(C)Cc2ccc(Oc4ccccc4)cc2)O3)cc1	0	19[16.7 µM]	10	-5	-5	70*
COc1cccc2c1C(CO)N1C(C#N)C3CC(C(=O)O)C(C1C2)N3C (stereo not given)	-9	.	24	66*	7	.
C=C1C(=O)[C@]23C[C@H]1CCC2[C@]1(C)C(=O)CC[C@@](C)(C(=O)O)C1C[C@@H]3O (stereo not given in full)	0	4	9	-12	93*	65*
COc1ccc(CC(N)c2csc(Nc3nncc4ccccc34)n2)cc1 (stereo not given)	1	58*	11	-7	41	2
CCCOc1ccc(C(=O)C(CN2CCCC2)c2ccccc2)cc1 (stereo not given)	-8	.	61*	.	32	52
C[C@H]1CN([C@@H](C)CO)C(=O)Cc2cc(NC(=O)CCCCCC(=O)Nc3ccccc3N)ccc2O[C@@H]1CN(C)Cc1ccc(Oc2ccccc2)cc1	0	21[16.7 µM]	23	-6	14	-26
